# HSF1 activator: increases HSF-1 driven luciferase reporter signal. NIH3T3-HGL HSF-1 luciferase reporter, MG132, 8 h; 100% = twice DMSO control signal. activation, % at 9 µM. 300,000 tested, 1.7% active;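 active = mean replicate activation of at least 50% with a set share of replicates each reaching 50%; inconclusive = only one of those two conditions met; inactive = mean below 50% and too few replicates reaching it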;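 also: 0% = median of the neutral control wells and 100% = twice that signal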
# HSF1 inh: HSF1 inhibition; 300,000 tested, 0.77% active; activity change, negative = inhibition, % at 7.5 µM (by protocol); AID 2098; NIH3T3-HGL HSE-luciferase, MG132-induced, luminescence 8 h; hits give low values;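 active = more than half of replicate wells show activity change below -50%, luminescence cut by over half; inconclusive = some wells, but at most half, below -50%; inactive = no replicate well below -50%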;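 also: luciferase reports HSF-1 transcriptional activity via heat shock element; 0% = median of DMSO wells and -100% = zero luminescence signal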
# Hsp70 act: switches on Hsp70 transcription; HeLa Hsp70 promoter luciferase reporter, luminescence; scaled: vehicle 0, proteasome-inhibitor control 100%; activation, % at 10 µM; 200,000 tested, 0.04% active; AID 1203;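 active = activation above the mean across all tested compounds plus 3 SD, cutoff set per campaign, cut at about 5.5% in these data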;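 also: 100% = MG132 at 30 µM as the positive control and 0% = DMSO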
# HSP90 refold inh: HSP90 refolding inhibition in rabbit reticulocyte lysate; luciferase refolding luminescence, 3 h; inhibition, % at 5.6 µM; 290,000 tested, 0.91% active; AID 1789;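 active = inhibition above the screen-wide mean plus 3 SD, computed separately per campaign, cut at about 16% in these data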;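 also: 0% = DMSO wells and 100% = 60 µM geldanamycin wells; inhibitors lower the luminescence because luciferase stays unfolded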
# p-CIP stab down: lowers stability of the mouse p/CIP coactivator protein; Q05BA5; AID 1984; decrease of EGFP signal, % at 10 µM; F442A p/CIP-EGFP cells, EGFP fluorescence, 16 h; 290,000 tested, 0.01% active;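 active = EGFP signal decrease of at least 30% at 10 µM or well 3 SD below plate mean, unless failing retest; inactive = the rest, including hits failing retest or dose response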
# NALP1 inh: blocks the NALP1 inflammasome reconstituted in yeast. S. cerevisiae NALP1/ASC/caspase-1 growth, X-gal OD620, 72 h. inhibition, % at 10 µM. 280,000 tested, 0.61% active; in the data active = inhibition mostly above about 24%, no sharp cut-off; inactive = mostly below about 32%
# * marks the source's active call; other numbers are inactive results; ? = inconclusive; nt = no result given. Most compounds without a hit are left out; they make up all but 3.8% or so of the library.
SMILES,HSF1 activator,HSF1 inh,Hsp70 act,HSP90 refold inh,p-CIP stab down,NALP1 inh
CC(=O)c1ccc(N2CCN(C(=O)CCS(=O)(=O)c3ccc4c(c3)NC(=O)CS4)CC2)cc1,-2,-7,nt,2,-16,-11
O=C(Nc1cccc(Cl)c1)N1CCc2ccccc2C1,40,12,nt,-3,-10,2
Cc1c(/C=N/Nc2nc3ccccc3[nH]2)c2ccccc2n1C,332*,263,nt,3,-6,nt
Cc1cc(NC(=O)C2C3C(=O)N(Cc4ccc(Cl)cc4)C(C(=O)NC(C)(C)C)C34C=CC2(C)O4)no1 (stereo not drawn),-64,-55*,0,-2,-4,4
O=C(/C=C/Sc1ccccc1)c1ccc(Cl)cc1,161*,122,1,-4,-2,54
Cc1ccc(/C=C2\Oc3cc(OC(=O)N4CCOCC4)ccc3C2=O)cc1,92*,32,0,1,4,22
OCC[C@@H]1C[C@H](O)[C@@H](O)[C@]2(CCc3ccccc3CO2)O1,7,-6,nt,-3,-3,35
COc1ccc(/C=N/NC(=O)c2cccnc2)c(C(=O)O)c1OC,73*,29,nt,-1,-7,1
N#Cc1c(N)nc(SCc2ccncc2)c(C#N)c1-c1cccs1,-70,-68*,0,-2,4,24
Cc1cnc(NC(=O)c2nn(C)cc2[N+](=O)[O-])s1,150*,139,0,7,-12,16
COC(=O)[C@@H](NC(=O)NCCC1=CCCCC1)C(C)C,11,1,nt,-3,3,-5
N#C/C(=N\Nc1cccc(C(F)(F)F)c1)C(=O)c1csc(-c2cccnc2)n1,2,-10,nt,-2,-17,nt
COc1ccc(C(=O)Cc2cc3ccccc3oc2=O)cc1,56*,48,nt,0,-11,-1
COc1cc(OC)c(C(=O)OCC(=O)c2cc(C)n(CC3CCCO3)c2C)cc1OC (stereo not drawn),17,1,0,-9,-1,2
CCSc1ccc(/C(N)=N/OC(=O)c2cccs2)cn1,34,25,nt,-5,-10,4
CCN(CC)C1CC(=O)N(c2cccc(C)c2)C1=O (stereo not drawn),16,11,0,1,-9,90*
CC(=O)N1CCN(c2ccccc2NC(=O)COc2cc(C)ccc2C(C)C)CC1,nt,nt,0,5,1,-2
CCn1c(O)c(/C=C2\C=Nc3ccccc32)sc1=Nc1ccc(C)cc1,20,7,0,-2,-17,3
Cc1nnc(-c2cnn(-c3ccccc3)c2N)n1Cc1cccc(C(F)(F)F)c1,-69,-60*,0,-6,-22,-13
O=C(c1cc(-c2ccc(Cl)cc2)on1)N1CCOCC1,29,11,1,12,2,9
O=C(Nc1ccc2[nH]ncc2c1)c1ccccc1Cl,-74,-67*,nt,2,-7,nt
COc1ccc(-c2nc3ccccn3c2NCc2ccc3c(c2)OCO3)cc1,-2,3,0,-8,-5,0
Cc1cc(NC(=O)c2ccc(Cl)cc2)cc(C)c1OCC(=O)N1CCOCC1,54*,23,nt,4,15,5
CC(=O)N/C(=N/c1nc(C)cc(C)n1)Nc1ccc(NC(C)=O)cc1,1,-1,0,-1,2,-1
Cc1ccc(-c2cc(N)n(-c3ccc(C)cc3)n2)cc1,9,2,0,1,-5,8
SMILES,HSF1 activator,HSF1 inh,Hsp70 act,HSP90 refold inh,p-CIP stab down,NALP1 inh
O=C(/C=C/c1ccco1)Nc1ccc(N2CCCC2)cc1,64*,33,0,-3,-8,39
CCSc1nnc(Cc2cc(=O)[nH]c(=O)[nH]2)n1-c1cc(C)ccc1C,-11,1,-1,-3,-22,28*
CCOP(=O)(Nc1ccc2oc(=O)c3ccccc3c2c1)OCC,15,7,nt,-1,7,16
CCOC(=O)c1cccc(NC(=O)CSc2nnc(C)n2CC2CCCO2)c1 (stereo not drawn),-3,-1,nt,-3,14,-11
Cn1c(-c2sc3cc(C(F)(F)F)cnc3c2-c2cccnc2)n[nH]c1=S,-88,-85*,2,-3,2,-15
Cc1nc(NC(=O)c2ccccc2)sc1C,58*,32,nt,7,7,17
O=c1[nH]c(COc2ccc(Br)cc2Cl)nc2ccccc12,90*,50,nt,-3,-1,6
CC(C)=C(NC(=O)c1ccccc1)C(=O)NC(Cc1ccccc1)C(=O)O (stereo not drawn),7,4,nt,-2,0,17
CC(C)c1ccccc1OCC(=O)NN1C(=O)c2ccccc2C1=O,9,10,0,3,-4,42*
CN(C(=O)CN1C(=O)S/C(=C\c2ccccc2)C1=O)C1CCS(=O)(=O)C1 (stereo not drawn),-89,-86*,nt,4,-3,27
CCN(C(=O)c1cccc(S(=O)(=O)N2CCCCC2)c1)C1CCS(=O)(=O)C1 (stereo not drawn),57*,28,nt,nt,nt,nt
CC(C)C[C@@H](CC#N)N1CCN(Cc2ccccc2)CCC1=O,-69,-61*,nt,-4,1,16
O=C(Cc1ccccc1)N/N=C/c1cc(Br)cc(Br)c1O,8,-2,nt,16*,3,-3
CCCCOc1ccc(C(=O)N/N=C/c2cn[nH]c2-c2ccc(OC)c(OC)c2)cc1,54*,17,0,1,-6,16
O=C(Nc1cccn(Cc2c(Cl)cccc2Cl)c1=O)c1ccccc1Cl,89*,39,0,2,2,-1
Cc1ccc(NC(=O)CCS(=O)(=O)c2ccc(Br)s2)cc1,13,0,nt,-3,-7,10
CCS(=O)(=O)Nc1ccc(-c2nc3cccnc3s2)cc1,-54,-41,0,36*,-10,10
CSc1nc(Cl)c(Cc2ccc(OC(C)C)cc2)c(N(C)C)n1,59*,17,0,2,-11,32
CC1(C)CC(=O)C2=C(C1)Nc1ccccc1NC2c1nc2ccccc2[nH]1 (stereo not drawn),14,-5,0,3,-7,39*
Cc1nc2ccccc2n1CC(O)COCC1CC=CCC1 (stereo not drawn),87*,42,0,-4,-15,4
Cc1nc2c(C#N)c[nH]n2c(=O)c1CCO,5,-6,nt,0,-11,nt
O=c1[nH]c2c(s1)C=Nc1ccccc1N2,70*,34,0,-2,-12,-5
C(=C\c1ccccc1)/CSc1nc2ncccc2[nH]1,72*,43,nt,-1,5,nt
